Each structure is given as a SMILES string. Where “and” joins values, the source holds several entries; their conditions need not be identical. Equal values may be shown once. Calls of active or inactive are those of the source.

This note sets out measurements from PubChem BioAssay.

For assay [1], the system named is Human papillomavirus type 1a protein E7 (residues 44-93). As to the kind of experiment: small molecules binding HPV E7 44-93 – biochemical, small-molecule microarray, residues 44-93, 635 nm fluorescence, primary screen (AID 1108).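 Also: E7 fragment applied at 1 µg/mL in TBST for 1 h at 4 C; score combines spot fluorescence with its signal to noise ratio.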 As to conditions: fluorescence 635 nm, higher = more signal.
Assay [2] can be described thus: hepatitis C replication reporter changes, two-sided – Huh7 cells, luciferase reporter, HCV replication inhibitor project, primary screen (AID 1109).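 Also: huh7 hepatoma cells harbouring a luciferase neomycin HCV replicon reporter; luciferase luminescence as measure of HCV replicon replication; test concentration not given here.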 Particulars: Huh7 HCV replicon luciferase reporter, 48 h; higher = more signal.
Assay [3] deals with Left-right determination factor 2 (Homo sapiens) (UniProt O00292). As to the kind of experiment: small molecules binding LEFTY2 protein – biochemical, small-molecule microarray, 635 nm fluorescence scan, primary screen (AID 1110). As to conditions: higher = more signal.
For assay [4], the target named is Calmodulin-1 (Homo sapiens) (UniProt P0DP23). As to the kind of experiment: small molecules binding calmodulin-1 with EGTA – biochemical, small-molecule microarray, Cy5-labelled CALM1, profiling panel (AID 1111).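 Also: labelled calmodulin applied in Tris saline Tween buffer holding calcium plus EGTA and DTT.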 As to conditions: Cy5-CALM1 binding fluorescence, higher = more signal.
The target is the same in assay [5]. In words: small molecules binding Ca-loaded calmodulin-1 – biochemical, small-molecule microarray, Cy5-labelled CALM1, plus calcium, artefact control for SMM control-protein annotation, profiling panel (AID 1112).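 Also: score merges spot fluorescence with signal to noise from triplicate slides.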 Particulars: Cy5-CALM1 binding fluorescence, higher = more signal.
Assay [6] is described as follows: probe aWnt5a binding to arrayed compounds – biochemical, biotinylated probe, 635/667 nm fluorescence, primary screen (AID 1113).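 Also: score merges 667 nm fluorescence intensity with signal-to-noise per printed feature.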 Particulars: small-molecule microarray, higher = more signal.
Assay [7] in a line: probe aShh binding to arrayed compounds – biochemical, biotinylated probe, 635/667 nm fluorescence, primary screen (AID 1114).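 Also: probe is biotin-labelled aShh protein from a stem cell growth factor screen; measures binding of labelled protein to compounds printed on the slide; score merges feature fluorescence at 667 nm with signal-to-noise.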 As to conditions: small-molecule microarray, higher = more signal.
Assay [8] can be described thus: probe aNog binding to arrayed compounds – biochemical, biotinylated probe, 635/667 nm fluorescence, primary screen (AID 1115).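 Also: probe is biotinylated aNog protein used at 0.15 µg/mL for 1 h at 4 C; z-score combines 667 nm fluorescence of each spot with its signal to noise.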 As to conditions: small-molecule microarray, higher = more signal.
Assay [9] concerns the target Torsin-1A-interacting protein 1 (Homo sapiens) (UniProt Q5JTV8). As to the kind of experiment: compound microarray binding of lysate hLAP1 – cell lysate, small-molecule microarray, COS7 lysate, 635/667 nm fluorescence, primary screen (AID 1116). As to conditions: 635 nm fluorescence, higher = more signal.
Assay [10] has as its target Alpha-bungarotoxin (Bungarus multicinctus) (UniProt P60615). In words: compounds binding labelled alpha-BTX control protein – biochemical, small-molecule microarray, Alexa647 label, 635/667 nm fluorescence, artefact control for SMM control protein annotation, profiling panel (AID 1117). Particulars: alpha-BTX-A647 binding fluorescence, higher = more signal.
Assay [11] concerns the target Albumin (Bos taurus) (UniProt P02769). As to the kind of experiment: compounds binding labelled BSA control protein – biochemical, small-molecule microarray, Alexa647 label, 635/667 nm fluorescence, artefact control for SMM control protein annotation, profiling panel (AID 1118).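 Also: score merges 667 nm emission intensity and signal-to-noise per printed compound spot.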 Particulars: BSA-A647 binding, fluorescence 635 nm, higher = more signal.
Assay [12] in a line: probe aXIP binding to arrayed compounds – biochemical, NeuroSMM set, 635/667 nm fluorescence, primary screen (AID 1119).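 Also: probe is the protein aXip251-270 applied at 1 µg/mL to compound-printed slides; binding of probe to printed compounds measured as 667 nm fluorescence plus signal to noise.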 As to conditions: small-molecule microarray, higher = more signal, called active from +8 up or from −8 down.
Assay [13] can be described thus: probe aNOTCH3 binding on compound microarray – biochemical, small-molecule microarray, 635/667 nm fluorescence, primary screen (AID 1120).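 Also: probe is a biotin-tagged antibody raised against NOTCH3 rather than NOTCH3 protein; score merges spot fluorescence near 667 nm with spot signal to noise.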 As to conditions: higher = more signal.
A short description of assay [14]: probe aNOTCH2 binding on compound microarray – biochemical, small-molecule microarray, 635/667 nm fluorescence, primary screen (AID 1121).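 Also: score merges feature fluorescence read at 667 nm with its signal to noise.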 As to conditions: higher = more signal.
Assay [15] deals with Carbonic anhydrase 2 (Homo sapiens) (UniProt P00918). As to the kind of experiment: compounds binding carbonic anhydrase 2 – biochemical, small-molecule microarray, Alexa647-labelled CAII, profiling panel (AID 1122). Particulars: CAII-A647 binding fluorescence, higher = more signal.
Assay [16] can be described thus: COS7 lysate on small-molecule microarray, probe aHis, 635 nm (AID 1123).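 Also: z-score combines 667nm fluorescence intensity with signal-to-noise per printed compound spot.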 Particulars: COS7 cell lysate, fluorescence, higher = more signal.
Assay [17] is described as follows: probe aLAP1 signal on lysate-treated microarray – cell lysate, small-molecule microarray, COS7 lysate, primary screen (AID 1124).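 Also: lysate comes from COS7 cells expressing LAP1 and is applied at 0.3 µg/mL; score merges spot fluorescence near 667 nm with signal-to-noise over triplicate slides.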 As to conditions: probe aLAP1, fluorescence, higher = more signal.
In assay [18] the test system is Sam68 (KHDRBS1). As to the kind of experiment: compounds binding KHDRBS1 protein – biochemical, small-molecule microarray, 635 nm fluorescence, primary screen (AID 1125).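 Also: score merges 667 nm channel intensity with signal to noise over triplicate slides.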 As to conditions: higher = more signal.
The test system of assay [19] is Chordin-like protein 2 (CHRDL2). As to the kind of experiment: compounds binding chordin-like 2 – biochemical, small-molecule microarray, 635 nm fluorescence, primary screen (AID 1126).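 Also: printed compound slides probed with Chrdl2 protein at 4 µg/mL for 1 h at 4 C; score merges 667 nm emission intensity with signal to noise over three replicate slides.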 Particulars: fluorescence 635 nm, higher = more signal.
In assay [20] the target is Concanavalin-A (Canavalia ensiformis) (UniProt P02866). In words: compounds binding concanavalin A lectin – biochemical, small-molecule microarray, Alexa647 label, 635 nm, artefact control for SMM control protein annotation, primary screen (AID 1127).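 Also: z combines 667 nm emission intensity with signal-to-noise across three replicate slides.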 Particulars: ConA-A647 binding fluorescence, higher = more signal.
Concanavalin-A (Canavalia ensiformis), sequence (P02866 whole entry, looked up): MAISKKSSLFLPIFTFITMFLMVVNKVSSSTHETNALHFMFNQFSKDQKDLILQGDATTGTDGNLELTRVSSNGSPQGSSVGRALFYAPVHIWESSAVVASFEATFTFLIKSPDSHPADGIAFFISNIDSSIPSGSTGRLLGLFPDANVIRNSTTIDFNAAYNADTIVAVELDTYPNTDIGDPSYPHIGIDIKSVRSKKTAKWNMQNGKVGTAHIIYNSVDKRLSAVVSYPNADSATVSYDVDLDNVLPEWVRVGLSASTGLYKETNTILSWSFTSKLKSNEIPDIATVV

Alpha-bungarotoxin (Bungarus multicinctus), sequence (P60615 whole entry, looked up): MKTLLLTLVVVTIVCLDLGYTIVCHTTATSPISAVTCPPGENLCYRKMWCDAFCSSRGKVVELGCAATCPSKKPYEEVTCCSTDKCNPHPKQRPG
Left-right determination factor 2 (Homo sapiens), sequence (O00292 whole entry, looked up): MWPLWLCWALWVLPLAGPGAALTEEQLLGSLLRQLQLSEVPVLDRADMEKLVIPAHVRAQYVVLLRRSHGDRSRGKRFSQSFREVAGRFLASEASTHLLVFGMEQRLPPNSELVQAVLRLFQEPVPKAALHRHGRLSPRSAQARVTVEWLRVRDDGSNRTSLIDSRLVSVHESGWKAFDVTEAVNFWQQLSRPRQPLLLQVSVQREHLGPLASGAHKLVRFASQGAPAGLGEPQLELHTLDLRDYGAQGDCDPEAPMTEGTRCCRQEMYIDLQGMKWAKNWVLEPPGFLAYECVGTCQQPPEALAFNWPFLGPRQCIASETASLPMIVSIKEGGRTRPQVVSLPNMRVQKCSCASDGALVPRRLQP
Torsin-1A-interacting protein 1 (Homo sapiens), sequence (Q5JTV8 whole entry, looked up): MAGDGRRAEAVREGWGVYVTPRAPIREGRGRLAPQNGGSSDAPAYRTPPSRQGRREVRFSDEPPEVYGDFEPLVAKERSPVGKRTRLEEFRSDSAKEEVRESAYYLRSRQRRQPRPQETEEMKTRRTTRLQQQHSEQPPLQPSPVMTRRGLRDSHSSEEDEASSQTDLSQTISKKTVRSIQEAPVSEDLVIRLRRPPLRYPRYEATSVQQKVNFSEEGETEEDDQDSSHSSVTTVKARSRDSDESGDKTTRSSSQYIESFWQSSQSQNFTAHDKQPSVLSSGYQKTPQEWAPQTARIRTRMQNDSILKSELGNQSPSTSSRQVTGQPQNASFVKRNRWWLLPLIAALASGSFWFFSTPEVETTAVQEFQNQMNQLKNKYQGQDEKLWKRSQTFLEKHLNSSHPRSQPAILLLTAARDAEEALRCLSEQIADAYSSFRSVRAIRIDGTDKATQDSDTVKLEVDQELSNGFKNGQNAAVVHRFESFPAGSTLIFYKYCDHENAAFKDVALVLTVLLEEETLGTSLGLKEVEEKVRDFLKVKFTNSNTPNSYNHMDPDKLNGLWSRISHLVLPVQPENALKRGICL
Albumin (Bos taurus), sequence (P02769 whole entry, looked up): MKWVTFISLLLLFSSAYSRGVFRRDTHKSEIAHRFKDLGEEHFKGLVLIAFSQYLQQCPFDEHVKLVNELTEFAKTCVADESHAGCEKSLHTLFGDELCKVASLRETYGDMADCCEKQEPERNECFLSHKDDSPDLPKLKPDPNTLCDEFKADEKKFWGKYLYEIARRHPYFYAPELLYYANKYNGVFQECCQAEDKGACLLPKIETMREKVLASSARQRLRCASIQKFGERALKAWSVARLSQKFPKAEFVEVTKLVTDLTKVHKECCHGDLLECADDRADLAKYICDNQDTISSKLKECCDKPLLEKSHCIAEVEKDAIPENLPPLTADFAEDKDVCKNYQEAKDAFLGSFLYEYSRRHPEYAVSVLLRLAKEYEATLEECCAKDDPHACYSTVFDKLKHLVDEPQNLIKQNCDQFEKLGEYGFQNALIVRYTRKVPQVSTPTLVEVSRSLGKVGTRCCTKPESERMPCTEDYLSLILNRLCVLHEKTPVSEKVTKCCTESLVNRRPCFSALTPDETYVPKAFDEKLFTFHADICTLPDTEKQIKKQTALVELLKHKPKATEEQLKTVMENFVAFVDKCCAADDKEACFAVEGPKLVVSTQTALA

Take `Cc1ccc(S(=O)(=O)N[C@@H]2COC(=O)CC=C[C@@H](C)[C@@H]3C=C[C@H](O)[C@@H](COC(=O)CC=C[C@H]2C)O3)cc1`: the composite z-score was -0.813 and -0.0304 in assay [1]; 1.21 and 0.343 in [3]; -0.657 and -0.267 in assay [4]; -1.1 and -0.778 in assay [5]; -0.172 and -0.0044 in assay [6]; -0.0977 and -0.0035 in [7]. In addition, the composite z-score in assay [8] is -0.0965 and -0.116; in assay [9], 0.11 and 0.433; in assay [10], -0.268 and 0.391; in assay [11], -0.311 and -0.304; in [13], 0.0426 and -0.161; in assay [14], -0.14 and -0.124. Further, the composite z-score in assay [15] was -0.0023 and 0.221; in [16], -0.348 and 0.043; in assay [17] it was 0.0386 and 0.26; in [18] it was -0.132 and 0.293; in [19], 0.711 and 0.396; in [20], -0.6 and 0.152. Also, the z-score in [2] is -0.606 and -1.32. In addition, in assay [12], the composite Z-score is -0.842 (inactive) and -0.0662 (inactive).

With `CCOC(=O)[C@H](CC(C)C)NC(=O)CCC1CC(OC(=O)NCc2cccc3ccccc23)CC2(CCCC(COC(=O)NCc3ccccc3)O2)O1` (stereo not given in full), the composite z-score in [1] was -0.931; in assay [3], -0.0479; in assay [4], -0.195; in assay [5] it was -0.559; in assay [6], -0.152; in assay [7], -0.282. The composite z-score in assay [8] is -0.0029; in assay [9] it was -0.61; in assay [10] it was -0.274; in assay [11], -0.294; in assay [13] it was -0.155; in [14] it was -0.152. The composite z-score in [15] is -0.3; in assay [16] it was 0.043; in assay [17], -0.384; in assay [18], -0.903; in [19] it was -0.139; in assay [20] it was -0.68. This compound had a z-score in assay [2] of -0.132. In addition, in [12], the composite Z-score is -0.19 (inactive).

In the case of `COC(=O)C1=C(C)N(Cc2ccccc2)[C@]23O[C@](C(=O)OC)(C(=O)N2[C@@H]1c1ccccc1)[C@H]1C(=O)N(c2ccccc2)C(=O)[C@H]13`, the composite z-score in [1] was -0.167 and 0.131; in [3], 0.688 and 0.613; in assay [4], 0.361 and -0.212; in [5] it was -0.298 and -0.362; in [6], -0.197 and -0.0882; in assay [7] it was -0.304 and -0.0066. For the same compound, the composite z-score in assay [8] was -0.341 and 0.0299; in assay [9], -0.233 and 0.633; in [10], 1.34 and 1.08; in [11] it was 0.692 and 0.614; in assay [13], 0.121 and 0.024; in [14], 0.0793 and -0.0321. For the same compound, the composite z-score in [15] is 0.306 and 0.428; in assay [16] it was 1.05 and -0.39; in [17], 0.294 and 0.526; in assay [18], 0.682 and 0.308; in assay [19], 0.223 and 0.523; in assay [20], 0.838 and 0.0089. Also, the z-score in assay [2] was -0.716 and -0.479. Besides, the composite Z-score in assay [12] was -0.119 (inactive) and -0.275 (inactive).

Turning to `CCN1C(=O)[C@H]2[C@H]3[C@H](O)[C@H](O)CC(=NNC(=O)OCc4ccc(OC)cc4)[C@H]3CC[C@H]2C1=O`, the composite z-score is -0.432 in assay [1]; 0.261 in assay [3]; -0.222 in [4]; 0.161 in [5]; 0.0597 in [6]; 0.0611 in assay [7]. Moreover, the composite z-score was 0.664 in assay [8]; 0.537 in assay [9]; 0.379 in [10]; 0.878 in assay [11]; 0.0979 in [13]; -0.0903 in assay [14]. Also, the composite z-score is -0.121 in assay [15]; 0.0203 in [16]; 0.5 in assay [17]; -0.0112 in assay [18]; 0.737 in assay [19]; 0.364 in assay [20]. Besides, the z-score in assay [2] is 0.182. For the same compound, the composite Z-score in [12] is -0.388 (inactive).

As for `C=C(C)C(=O)OC[C@@H]1CN2[C@@H](CC[C@@H](C)[C@@H]2c2ccc(Br)cc2)C(=O)O1`, the composite z-score was 0.854 in assay [1]; 0.891 in assay [3]; -0.265 in assay [4]; -0.157 in [5]; -0.109 in assay [6]; 0.0684 in assay [7]. The composite z-score in [8] was -0.259; in [9], 0.183; in assay [10], 0.548; in [11] it was 0.635; in assay [13], -0.127; in assay [14], -0.153. Further, the composite z-score was found to be 0.195 in assay [15]; 0.774 in [16]; 0.937 in assay [17]; 1.16 in assay [18]; 0.426 in [19]; 0.363 in assay [20]. For the same compound, in assay [2], the z-score amounted to 0.867. Besides, in [12], the composite Z-score is -0.0665 (inactive).
